Test results reported in the supplement of paper PMC4466140.

B1: unnamed (peptide)
chain: RLSRLLLSLPPESFT

What follows are binders tested against ScBbc1 (assay: SPOT peptide array binding signal intensity (averaged, normalized) (arbitrary units (background-subtracted, floor 0; scale differs between SH3 domains)); higher = stronger binding of the SH3 domain to the peptide).
Description: (§1)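 GST-tagged SH3 domains from S. cerevisiae (Sc), A. gossypii (Ag), C. albicans (Ca) and S. pombe (Sp) were incubated at 10 ug/ml overnight at 4 C on cellulose SPOT membranes carrying 292 synthetic 15-mer peptides mined from the S. cerevisiae proteome (cysteines replaced by serines). Binding was detected with anti-GST antibody, HRP secondary and chemiluminescence, quantified with Genespotter, and reported as normalized spot intensities averaged over biological replicates.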
In the case of B1, the “SPOT peptide array binding signal intensity” value is reported as 1.25.

The binders below were run against ScBem1-D1 in the same assay as above.
Description: as §1
With B1 the “SPOT peptide array binding signal intensity” value was 102.

The binders below were run against ScBzz1-D1 in the same assay as above.
Description: as §1
B1 was tested, and the “SPOT peptide array binding signal intensity” value was 94.

These binders were tested against ScBzz1-D2 in the same assay as above.
Description: as §1
B1 was tested, and the “SPOT peptide array binding signal intensity” value was 118.

What follows are binders tested against ScCyk3 in the same assay as above.
Description: as §1
With B1 the “SPOT peptide array binding signal intensity” value was 89.

These binders were tested against ScFus1 in the same assay as above.
Description: as §1
In the case of B1, the “SPOT peptide array binding signal intensity” value is reported as 1180.

What follows are binders tested against ScHof1 in the same assay as above.
Description: as §1
For B1, the “SPOT peptide array binding signal intensity” value was 1.

Each binder was assayed against ScHse1 in the same assay as above.
Description: as §1
For B1, the “SPOT peptide array binding signal intensity” value was 1930.

The binders below were run against ScLsb1 in the same assay as above.
Description: as §1
For B1, the “SPOT peptide array binding signal intensity” value was 1.5.

Each binder was assayed against ScLsb2 in the same assay as above.
Description: as §1
In the case of B1, the “SPOT peptide array binding signal intensity” value is reported as 9.

These binders were tested against ScLsb3 in the same assay as above.
Description: as §1
For B1, the “SPOT peptide array binding signal intensity” value was 127.

What follows are binders tested against ScLsb4 in the same assay as above.
Description: as §1
In the case of B1, the “SPOT peptide array binding signal intensity” value is reported as 4.5.

Each binder was assayed against ScMyo3 in the same assay as above.
Description: as §1
For B1, the “SPOT peptide array binding signal intensity” value was ≤ 0.

What follows are binders tested against ScMyo5 in the same assay as above.
Description: as §1
With B1 the “SPOT peptide array binding signal intensity” value was 6.

These binders were tested against ScNbp2 in the same assay as above.
Description: as §1
B1 was tested, and the “SPOT peptide array binding signal intensity” value was 176.

The binders below were run against ScPex13 in the same assay as above.
Description: as §1
In the case of B1, the “SPOT peptide array binding signal intensity” value is reported as 1.75.

Each binder was assayed against ScRvs167 in the same assay as above.
Description: as §1
In the case of B1, the “SPOT peptide array binding signal intensity” value is reported as 20.3.

The binders below were run against ScSho1 in the same assay as above.
Description: as §1
With B1 the “SPOT peptide array binding signal intensity” value was 1770.

Each binder was assayed against ScSla1-D1-D2 in the same assay as above.
Description: as §1
For B1, the “SPOT peptide array binding signal intensity” value was ≤ 0.

These binders were tested against ScSla1-D3 in the same assay as above.
Description: as §1
In the case of B1, the “SPOT peptide array binding signal intensity” value is reported as 5.75.

What follows are binders tested against SpAbp1-D1 in the same assay as above.
Description: as §1
B1 was tested, and the “SPOT peptide array binding signal intensity” value was 198.

Each binder was assayed against SpBbc1 in the same assay as above.
Description: as §1
With B1 the “SPOT peptide array binding signal intensity” value was 0.5.

These binders were tested against SpBzz1-D1 in the same assay as above.
Description: as §1
In the case of B1, the “SPOT peptide array binding signal intensity” value is reported as 315.

What follows are binders tested against SpBzz1-D2 in the same assay as above.
Description: as §1
For B1, the “SPOT peptide array binding signal intensity” value was ≤ 0.

These binders were tested against SpCyk3 in the same assay as above.
Description: as §1
With B1 the “SPOT peptide array binding signal intensity” value was 10.

Each binder was assayed against SpHof1 in the same assay as above.
Description: as §1
For B1, the “SPOT peptide array binding signal intensity” value was 252.

What follows are binders tested against SpHof1-2 in the same assay as above.
Description: as §1
For B1, the “SPOT peptide array binding signal intensity” value was 24.2.

The binders below were run against SpHof1-3 in the same assay as above.
Description: as §1
For B1, the “SPOT peptide array binding signal intensity” value was 441.

What follows are binders tested against SpHse1 in the same assay as above.
Description: as §1
For B1, the “SPOT peptide array binding signal intensity” value was 1330.

Each binder was assayed against SpLsb1 in the same assay as above.
Description: as §1
In the case of B1, the “SPOT peptide array binding signal intensity” value is reported as 1.25.

What follows are binders tested against SpLsb4 in the same assay as above.
Description: as §1
With B1 the “SPOT peptide array binding signal intensity” value was 20.

Each binder was assayed against SpMyo1 in the same assay as above.
Description: as §1
With B1 the “SPOT peptide array binding signal intensity” value was 6.5.

The binders below were run against SpNbp2 in the same assay as above.
Description: as §1
In the case of B1, the “SPOT peptide array binding signal intensity” value is reported as 76.

The binders below were run against SpPex13 in the same assay as above.
Description: as §1
For B1, the “SPOT peptide array binding signal intensity” value was 16.

The binders below were run against SpRvs167 in the same assay as above.
Description: as §1
For B1, the “SPOT peptide array binding signal intensity” value was 13.7.

Each binder was assayed against SpSla1-D1-D2 in the same assay as above.
Description: as §1
B1 was tested, and the “SPOT peptide array binding signal intensity” value was ≤ 0.

These binders were tested against SpSla1-D3 in the same assay as above.
Description: as §1
B1 was tested, and the “SPOT peptide array binding signal intensity” value was 6.
